UBC13 inh = blocks human UBC13 polyubiquitin chain formation; P61088; TR-FRET; inhibition, % at 20 µM; 330,000 tested, 0.47% active; AID 485273; in the data active = inhibition above about 45%, passing the limit was not always enough
MEKK2 mut-MEK5 = signal of MEK5 binding to mutant human MEKK2 PB1 domain; bead flow cytometry, Alexa488-MEK5 binding to MEKK2 mutant; percent response, % at 10 µM; 290,000 tested, 0.35% active; AID 1530; in the data active = percent response above about 24%, passing the limit was not always enough
PREPL inh = human PREPL enzyme inhibition | Q4J6C6 | recombinant PREPL, fluorescence polarization activity-based probe | inhibition, % at 5.96 µM | 320,000 tested, 0.68% active; in the data active = inhibition above about 43%
Target sequence (Q4J6C6 whole entry, looked up): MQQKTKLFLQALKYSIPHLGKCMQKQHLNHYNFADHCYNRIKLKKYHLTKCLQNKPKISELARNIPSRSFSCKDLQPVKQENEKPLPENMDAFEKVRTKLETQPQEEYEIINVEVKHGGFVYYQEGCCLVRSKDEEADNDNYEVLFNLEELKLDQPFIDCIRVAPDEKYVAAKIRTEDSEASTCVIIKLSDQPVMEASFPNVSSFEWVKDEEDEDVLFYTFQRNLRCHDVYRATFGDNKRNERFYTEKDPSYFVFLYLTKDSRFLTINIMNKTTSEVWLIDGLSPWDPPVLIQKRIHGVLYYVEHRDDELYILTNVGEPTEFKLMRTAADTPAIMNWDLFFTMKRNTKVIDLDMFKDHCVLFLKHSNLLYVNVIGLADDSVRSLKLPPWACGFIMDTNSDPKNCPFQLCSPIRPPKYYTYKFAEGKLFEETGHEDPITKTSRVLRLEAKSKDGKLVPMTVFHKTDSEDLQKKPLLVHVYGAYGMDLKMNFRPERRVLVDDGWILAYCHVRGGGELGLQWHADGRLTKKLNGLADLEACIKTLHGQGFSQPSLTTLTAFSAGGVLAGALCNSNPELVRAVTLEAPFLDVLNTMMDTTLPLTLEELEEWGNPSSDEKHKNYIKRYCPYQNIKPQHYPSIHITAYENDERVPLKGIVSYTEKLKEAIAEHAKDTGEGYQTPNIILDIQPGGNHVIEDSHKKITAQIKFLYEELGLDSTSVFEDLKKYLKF
ATG4B inhibitor = ATG4B (human) cysteine protease inhibition; Q9Y4P1; ATG4B cleavage of LC3-PLA2, NBD-HPC fluorescence, 1 h; inhibition, % at 8.33 µM; 340,000 tested, 0.51% active; AID 504462; in the data active = inhibition above about 40%
MEKK2 WT-MEK5 = raises or lowers MEK5 binding to wildtype human MEKK2 PB1 domain; AID 1531; 290,000 tested, 1.1% active; bead flow cytometry, Alexa488-MEK5 binding to MEKK2 WT; actives lie on both sides; binding response (% of control), % at 10 µM; in the data active = binding response below about 67% or above about 130%
MEKK3 PB1 HTS = MEKK3-MEK5 PB1 interaction, increase or decrease. AID 1529. Q99759. bead-based flow cytometry, Alexa488-MEK5 binding to MEKK3; actives lie on both sides; 0 = blocked by unlabeled MEK5, 100 = vehicle. binding response (% of control), % at 10 µM. 290,000 tested, 1.4% active;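 active = binding response more than 3 SD above or below the average of its plate-row segment, actives on both sides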;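 note: Alexa488 bead fluorescence after subtracting the streptavidin-only scavenger bead signal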
MEKK2wt confirm = raises or lowers MEK5 binding to wildtype human MEKK2, retest. 5,900 tested, 2.4% active. shares compounds with MEKK3 PB1 HTS. bead flow cytometry, Alexa488-MEK5 binding to MEKK2 WT; actives lie on both sides. binding response (% of control), % at 10 µM; in the data active = binding response below about 16% or above about 210%; inactive = in between
MEKK2mut-MEK5 = signal of MEK5 binding to mutant human MEKK2, retest; 5,900 tested, 2% active; percent response, % at 10 µM; shares compounds with MEKK3 PB1 HTS; bead flow cytometry, Alexa488-MEK5 binding to MEKK2 mutant; in the data active = percent response mostly above about 71%, no sharp cut-off; inactive = mostly below about 38%;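 note: higher means compound restores mutant binding toward wildtype level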
MEKK3 confirm = MEKK3-MEK5 PB1 inhibition, single concentration confirmation; shares compounds with MEKK3 PB1 HTS; bead flow cytometry, Alexa488-MEK5 binding to MEKK3; hits give low values; binding response (% of control), % at 10 µM; 5,900 tested, 1.8% active; AID 1894;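 active = binding response below 72% of control, or above a set upper limit, though filed actives all read lower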;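 note: lower values mean stronger disruption of MEK5 binding to MEKK3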
Numbers stand for hits; [ ] = dose if it differs, or a comment. Shown are actives, neighbours in structure and some others; about 3.1% of the full set was active somewhere.

`CC(=O)c1ccc(OCCOc2ccc([N+](=O)[O-])cc2)cc1` gave UBC13 inh inactive, MEKK2 mut-MEK5 inactive, PREPL inh inactive, ATG4B inhibitor inactive, MEKK2 WT-MEK5 inactive and MEKK3 PB1 HTS inactive.
O=C(OCc1nnc(-c2ccccc2)o1)C1CCN(C(=O)c2ccc(Cl)cc2)CC1 was read as UBC13 inh inactive and ATG4B inhibitor inactive.
Screening CCC(C)c1ccc(NC(=S)N2CCN(S(C)(=O)=O)CC2)cc1 (stereo unspecified) returned UBC13 inh inactive, MEKK2 mut-MEK5 inactive, PREPL inh inactive, ATG4B inhibitor inactive, MEKK2 WT-MEK5 inactive and MEKK3 PB1 HTS inactive.
Screening COc1ccc(-c2c(-c3ccc(OCC(=O)NN)cc3O)n[nH]c2C)cc1OC returned UBC13 inh inactive, MEKK2 mut-MEK5 inactive, PREPL inh inactive, ATG4B inhibitor inactive, MEKK2 WT-MEK5 inactive and MEKK3 PB1 HTS inactive.
O=C(c1ccc(Cl)cc1)N(Cc1ccco1)C1CCS(=O)(=O)C1 (stereo unspecified) was read as UBC13 inh inactive, MEKK2 mut-MEK5 inactive, PREPL inh inactive, ATG4B inhibitor inactive, MEKK2 WT-MEK5 1.0[inhibitor], MEKK3 PB1 HTS 2.0[inhibitor], MEKK2wt confirm inactive, MEKK2mut-MEK5 inactive and MEKK3 confirm inactive.
For Cc1c(C)n(Cc2ccccc2)c2ccc(C(=O)OCCCN(C)C)cc12 the results were UBC13 inh inactive, MEKK2 mut-MEK5 inactive, PREPL inh inactive, ATG4B inhibitor inactive, MEKK2 WT-MEK5 158, MEKK3 PB1 HTS inactive, MEKK2wt confirm inactive, MEKK2mut-MEK5 inactive and MEKK3 confirm inactive.
`CN(C)CCCN(C(=O)c1ccco1)c1nc(-c2ccc(Cl)cc2)cs1` gave UBC13 inh inactive, MEKK2 mut-MEK5 inactive, PREPL inh inactive, ATG4B inhibitor inactive, MEKK2 WT-MEK5 inactive and MEKK3 PB1 HTS inactive.
For Cc1cccc(CSc2nnc(CCCCCNC(=O)OC(C)(C)C)o2)c1 the results were UBC13 inh inactive, MEKK2 mut-MEK5 inactive, PREPL inh inactive, ATG4B inhibitor inactive, MEKK2 WT-MEK5 inactive, MEKK3 PB1 HTS 138, MEKK2wt confirm inactive, MEKK2mut-MEK5 inactive and MEKK3 confirm inactive.
`OCC1(Cc2ccccc2)CCN(Cc2cnn(-c3ccccc3F)c2)CC1` gave UBC13 inh inactive, MEKK2 mut-MEK5 362.0, PREPL inh inactive, ATG4B inhibitor inactive, MEKK2 WT-MEK5 520.0, MEKK3 PB1 HTS inactive, MEKK2wt confirm inactive, MEKK2mut-MEK5 inactive and MEKK3 confirm inactive.
CCC(C)NC(=O)CC(c1ccccc1)c1cc(C)ccc1O (stereo unspecified) was read as UBC13 inh inactive, MEKK2 mut-MEK5 inactive, PREPL inh inactive, ATG4B inhibitor inactive, MEKK2 WT-MEK5 inactive and MEKK3 PB1 HTS inactive.
Screening CCCCN(C(=O)c1ccc(Br)o1)C1CCS(=O)(=O)C1 (stereo unspecified) returned UBC13 inh inactive, PREPL inh inactive and ATG4B inhibitor inactive.
For Cc1ccc(CSc2nnc(CCCCCNC(=O)OC(C)(C)C)o2)cc1 the results were UBC13 inh inactive, MEKK2 mut-MEK5 inactive, PREPL inh inactive, ATG4B inhibitor inactive, MEKK2 WT-MEK5 inactive and MEKK3 PB1 HTS inactive.
`CC(=O)N1/C(=C/c2ccc(N(C)C)cc2)C(=O)c2ccccc21` gave MEKK2 mut-MEK5 inactive, ATG4B inhibitor inactive, MEKK2 WT-MEK5 36[inhibitor], MEKK3 PB1 HTS inactive, MEKK2wt confirm inactive, MEKK2mut-MEK5 inactive and MEKK3 confirm inactive.
Screening CCN(Cc1ccccc1)S(=O)(=O)c1ccc(C(=O)N(CCCN(C)C)c2nc3ccc(F)cc3s2)cc1 returned UBC13 inh inactive, MEKK2 mut-MEK5 38, PREPL inh inactive, ATG4B inhibitor inactive, MEKK2 WT-MEK5 210, MEKK3 PB1 HTS inactive, MEKK2wt confirm 208, MEKK2mut-MEK5 inactive and MEKK3 confirm inactive.
